# From PubChem BioAssay (NCI)
# This is part of a sample that, as a whole, favours compounds with a hit. Of some 83,000 tested, about 20% had one in any assay.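 96-well plates, one dose, 48 hours. Percent growth reported; active if below 10.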 A number with no mark means an inactive call. Calls of active or inactive are those of the source.
# What was measured:
# Assay in all cases: NCI-60 one-dose screen, 48 h (100 = growth as untreated, 0 = no growth, -100 = all killed)
# Details in all cases: 10 µM unless noted
# NCI-H23 lung = system: NCI-H23 lung
# NCI-H226 lung = system: NCI-H226 lung
# NCI-H322M lung = system: NCI-H322M lung
# HOP-62 NSCLC = system: HOP-62 NSCLC
# NCI-H460 lung = system: NCI-H460 lung
# HOP-92 NSCLC = system: HOP-92 NSCLC
# NCI-H522 lung = system: NCI-H522 lung
# A549/ATCC NSCLC = system: A549/ATCC NSCLC
# 786-0 renal = system: 786-0 renal
# COLO 205 colon = system: COLO 205 colon
Compound,growth (NCI-H23 lung),growth (NCI-H226 lung) [%],growth (NCI-H322M lung) [%],growth (HOP-62 NSCLC),growth (NCI-H460 lung),growth (HOP-92 NSCLC),growth (NCI-H522 lung),growth (A549/ATCC NSCLC) [%],growth (786-0 renal) [%],growth (COLO 205 colon)
Cc1cc(NC(=O)c2ccc(N)cc2)ccc1N=Nc1ccc2cc(S(=O)(=O)O)cc(S(=O)(=O)O)c2c1,103%,105,125,106%,117%,60.8%,129%,92.1,112,109%
O=C(O)/C=C(\c1nc2ccc([N+](=O)[O-])cc2[nH]1)c1cc(Cl)ccc1O,4.9% (active),34.4,33.6,42.8%,14.4%,8.34% (active),2.47% (active),27,44,27.5%
C=CCn1c(SCC(=O)Nc2ccc(C(=O)/C=C/c3ccccc3)cc2)nnc1-c1ccc(OC)c(OC)c1,80.7%,85.9,85.9,99.1%,88.2%,82.7%,68.3%,61,75.6,91.2%
O=C1C(Cl)=C(N/N=c2/[nH][nH]/c(=N/NC3=C(Cl)C(=O)c4ccccc4C3=O)c3ccccc23)C(=O)c2ccccc21,82.5%,74.8,58.4,-10.5% (active),81.4%,117%,30.1%,94.6,96,52.5%
COC(=O)CNS(=O)(=O)c1ccc2c(c1)Cc1cc(S(=O)(=O)NCC(=O)OC)ccc1-2,107%,89.9,106,97.8%,105%,99.6%,95.7%,99.7,105,107%
COc1ccc(C2=CC(c3ccc(OC)cc3Br)N3C=CSC3=N2)cc1 (stereo not given),96.9%,66.6,72.8,75.6%,90.6%,77.4%,67.9%,41.8,83.7,80.3%
CCCCCCCCCCCC1=NC(C)(C)CN1C(C)(C)CO,59.5%,94.8,92.6,60.4%,28.2%,28.7%,47.5%,68.8,71.6,-81.4% (active)
CC1CCN(Cc2ccc(NC(=O)c3cc4ccc5cccnc5c4[nH]3)cc2)CC1,25.2%,43,49.2,26.2%,8.35% (active),63.7%,23%,25.7,36.8,-16.3% (active)
Clc1ccc2c(c1)-c1ccccc1C1=NCCN12,33.4%,24.7,25.3,45.9%,8.92% (active),58.6%,23.2%,13,44.8,7.28% (active)
Cc1ccc(N2C3c4ccccc4N(S(=O)(=O)c4ccc(C)cc4)C2c2ccccc2N3S(=O)(=O)c2ccc(C)cc2)cc1,99.9%,94.3,106,107%,99.5%,101%,106%,97.1,112,115%
COc1cc2c(cc1C)NC(=O)/C2=C\c1c[nH]c2ccccc12,79.9%,84,65.8,75.2%,40.6%,50.1%,54.7%,52.5,65.4,91.1%
